From PubChem BioAssay AID1159580 (chemical genetic matrix, 2015)
Several values for one entry are separate records, joined by “and”; a condition that tells them apart may be missing. Equal entries are not always repeated. Hit rate of the full screen: of about 5,500 compounds, about 2,000 (36%) were called active. About 18% were inconclusive and are not listed. No stated cut-off is given here; in the data, active means normalized growth mostly below about 0.91 (no sharp cut-off); inconclusive means no clear call, values can overlap the other calls; inactive means mostly above about 0.92. This is one part of the list.

Test: chemical genetic growth profiling, strain panel (AID 1159580);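 further: tested at 20 µM; growth read once vehicle control cultures reached saturation at 30 °C; 1 = growth at the plate median or of vehicle wells; lower values mean less growth of the strain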
Conditions: S. cerevisiae deletion strains, growth OD

Measured: normalized growth

CN(C)[C@@H]1C(=O)C(C(N)=O)=C(O)[C@@]2(O)C(=O)C3=C(O)c4c(O)ccc(Cl)c4[C@@H](O)[C@H]3C[C@@H]12
inactive: locus YAL013W, strain DEP1, hits give low values 1 | locus YAL021C, strain ccr4, hits give low values 0.971 | locus YAL026C, strain drs2, hits give low values 1 | locus YAL030W, strain snc1, hits give low values 0.984 | locus YBL061C, strain skt5, hits give low values 0.98 | locus YBR009C, strain hhf1, hits give low values 1.04 | locus YBR021W, strain FUR4, hits give low values 0.945 | locus YBR023C, strain chs3, hits give low values 0.982 | locus YBR171W, strain sec66, hits give low values 0.978 | locus YBR229C, strain ROT2, hits give low values 1 | locus YBR231C, strain swc5, hits give low values 0.991 | locus YBR279W, strain paf1, hits give low values 0.994 | locus YCL011C, strain gbp2, hits give low values 1.06 | locus YCL016C, strain dcc1, hits give low values 0.964 | locus YCL029C, strain bik1, hits give low values 0.992 | locus YCL061C, strain MRC1, hits give low values 0.992 | locus YCL069W, strain vba3, hits give low values 0.997 | locus YCR088W, strain abp1, hits give low values 0.993 | locus YDL005C, strain med2, hits give low values 0.983 | locus YDL035C, strain GPR1, hits give low values 1.01 | locus YDL040C, strain nat1, hits give low values 0.992 | locus YDL074C, strain BRE1, hits give low values 0.994 | locus YDL101C, strain DUN1, hits give low values 1 | locus YDL134C, strain PPH21, hits give low values 1 | locus YDL185W, strain tfp1, hits give low values 0.984 | locus YDL192W, strain arf1, hits give low values 0.982 | locus YDR001C, strain nth1, hits give low values 0.977 | locus YDR069C, strain doa4, hits give low values 0.969 | locus YDR101C, strain arx1, hits give low values 0.999 | locus YDR137W, strain rgp1, hits give low values 0.921 | locus YDR159W, strain sac3, hits give low values 1.06 | locus YDR162C, strain NBP2, hits give low values 1.02 | locus YDR195W, strain ref2 1 | locus YDR297W, strain sur2, hits give low values 0.979 | locus YDR318W, strain mcm21, hits give low values 0.997 | locus YDR334W, strain swr1, hits give low values 0.95 | locus YDR335W, strain msn5, hits give low values 0.98 | locus YDR388W, hits give low values 0.983 | locus YDR392W, strain spt3, hits give low values 0.854 | locus YDR502C, strain sam2, hits give low values 0.981 | locus YEL003W, strain gim4, hits give low values 0.98 | locus YEL037C, strain rad23, hits give low values 0.99 | locus YEL061C, strain CIN8 (second series), hits give low values 0.988 | locus YEL061C, strain CIN8, hits give low values 1 | locus YER015W, strain faa2, hits give low values 0.988 | locus YER016W, strain bim1, hits give low values 0.994 | locus YER110C, hits give low values 0.98 | locus YER111C, strain swi4, hits give low values 0.994 | locus YER155C, strain BEM2 (second series), hits give low values 0.932 | locus YER155C, strain BEM2, hits give low values 1.01 | locus YER167W, strain BCK2, hits give low values 1.01 | locus YFR010W, strain ubp6, hits give low values 0.991 | locus YGL078C, strain dbp3, hits give low values 0.988 | locus YGL086W, strain mad1, hits give low values 0.986 | locus YGL167C, strain pmr1, hits give low values 0.988 | locus YGL173C, strain kem1, hits give low values 0.985 | locus YGL227W, strain vid30, hits give low values 0.982 | locus YGL240W, strain doc1, hits give low values 0.95 | locus YGL248W, strain PDE1, hits give low values 0.988 | locus YGL253W, strain hxk2, hits give low values 0.981 | locus YGR078C, strain PAC10, hits give low values 0.989 | locus YGR135W, strain pre9, hits give low values 0.974 | locus YGR252W, strain gcn5, hits give low values 0.879 | locus YHR013C, strain ard1, hits give low values 0.973 | locus YHR027C, strain rpn1, hits give low values 0.965 | locus YHR030C, strain SLT2, hits give low values 1 and 1.02 | locus YHR079C, strain IRE1 (second series), hits give low values 0.976 | locus YHR079C, strain IRE1, hits give low values 1.04 | locus YHR094C, strain hxt1, hits give low values 0.981 | locus YHR129C, strain ARP1, hits give low values 1.01 | locus YHR142W, strain chs7, hits give low values 0.981 | locus YHR200W, strain rpn10, hits give low values 0.987 | locus YIL066C, strain RNR3, hits give low values 1.01 | locus YIL073C, strain SPO22, hits give low values 0.992 | locus YIL125W, strain kgd1, hits give low values 0.983 | locus YIR030C, strain dcg1, hits give low values 0.98 | locus YJL092W, strain hpr5, hits give low values 0.987 | locus YJL095W, strain BCK1 (second series), hits give low values 0.98 | locus YJL095W, strain BCK1, hits give low values 0.998 and 1.03 | locus YJL115W, strain asf1, hits give low values 0.98 | locus YJL129C, strain trk1, hits give low values 0.984 | locus YJL134W, strain LCB3, hits give low values 1 | locus YJL154C, strain vps35, hits give low values 0.976 | locus YJL164C, strain tpk1, hits give low values 1 | locus YJL166W, strain qcr8, hits give low values 0.93 | locus YJL168C, strain set2, hits give low values 0.983 | locus YJL187C, strain SWE1 (second series), hits give low values 0.995 | locus YJL187C, strain SWE1, hits give low values 0.988 | locus YJR043C, strain POL32, hits give low values 0.984 | locus YJR066W, strain TOR1, hits give low values 0.97 | locus YKL009W, strain mrt4, hits give low values 1 | locus YKL068W, hits give low values 0.986 | locus YKL085W, strain MDH1 (second series), hits give low values 0.975 | locus YKL085W, strain MDH1, hits give low values 0.975 | locus YKL160W, strain elf1, hits give low values 0.93 | locus YKL190W, strain CNB1, hits give low values 1 | locus YKR001C, strain vps1, hits give low values 0.976 | locus YKR026C, strain gcn3, hits give low values 0.998 | locus YKR091W, strain srl3, hits give low values 0.98 | locus YLL001W, strain dnm1, hits give low values 0.921 | locus YLL026W, hits give low values 0.983 | locus YLL041C, strain sdh2, hits give low values 0.993 | locus YLR027C, strain aat2, hits give low values 1.01 | locus YLR039C, strain RIC1, hits give low values 0.995 | locus YLR058C, strain SHM2, hits give low values 0.998 | locus YLR102C, strain apc9, hits give low values 0.981 | locus YLR113W, strain HOG1, hits give low values 1.03 | locus YLR221C, strain rsa3, hits give low values 0.956 | locus YLR258W, strain gsy2, hits give low values 0.992 | locus YLR262C, strain YPT6 (second series), hits give low values 0.938 | locus YLR262C, strain YPT6, hits give low values 1.01 | locus YLR268W, strain sec22, hits give low values 0.954 | locus YLR320W, strain mms22, hits give low values 0.947 | locus YLR330W, strain CHS5, hits give low values 1.01 | locus YLR342W, strain FKS1 (second series), hits give low values 0.952 | locus YLR342W, strain FKS1, hits give low values 0.99 | locus YLR357W, strain rsc2, hits give low values 0.93 | locus YLR370C, strain arc18, hits give low values 0.979 | locus YLR371W, strain rom2, hits give low values 0.976 | locus YLR384C, strain iki3, hits give low values 0.975 | locus YLR418C, strain cdc73, hits give low values 0.939 | locus YML016C, strain PPZ1, hits give low values 0.999 | locus YML032C, strain rad52, hits give low values 0.988 | locus YML120C, strain ndi1, hits give low values 0.928 | locus YML124C, strain tub3, hits give low values 0.982 | locus YMR058W, strain fet3, hits give low values 0.934 | locus YMR078C, strain ctf18, hits give low values 0.982 | locus YMR125W, strain sto1, hits give low values 0.918 | locus YMR129W, hits give low values 0.989 | locus YMR205C, strain PFK2, hits give low values 0.938 | locus YMR223W, strain ubp8, hits give low values 0.977 | locus YMR231W, strain pep5, hits give low values 0.991 | locus YMR307W, strain GAS1, hits give low values 1.02 | locus YNL067W, strain RPL9B, hits give low values 0.997 | locus YNL071W, strain lat1, hits give low values 0.992 | locus YNL128W, strain TEP1, hits give low values 1.01 | locus YNL183C, strain NPR1, hits give low values 0.966 | locus YNL209W, strain ssb2, hits give low values 0.975 | locus YNL233W, strain BNI4, hits give low values 0.993 | locus YNL248C, strain rpa49, hits give low values 0.956 | locus YNL250W, strain rad50, hits give low values 0.99 | locus YNL271C, strain bni1, hits give low values 0.983 | locus YNL298W, strain CLA4, hits give low values 0.993 | locus YNL307C, strain MCK1, hits give low values 0.994 | locus YNL322C, strain KRE1 (second series), hits give low values 0.98 | locus YNL322C, strain KRE1, hits give low values 0.999 | locus YNR049C, strain mso1, hits give low values 0.978 | locus YNR052C, strain pop2, hits give low values 0.998 | locus YOL012C, strain htz1 0.761 | locus YOL147C, strain pex11, hits give low values 0.983 | locus YOR001W, strain rrp6, hits give low values 1.05 | locus YOR061W, strain CKA2, hits give low values 1 | locus YOR069W, strain VPS5, hits give low values 1 | locus YOR070C, strain gyp1, hits give low values 1.01 | locus YOR080W, strain dia2, hits give low values 0.981 | locus YOR083W, strain WHI5, hits give low values 0.941 | locus YOR106W, strain vam3, hits give low values 0.942 | locus YOR136W, strain idh2, hits give low values 0.979 | locus YOR144C, strain elg1, hits give low values 0.986 | locus YOR184W, strain ser1, hits give low values 0.995 | locus YOR231W, strain MKK1, hits give low values 1.04 | locus YOR265W, strain rbl2, hits give low values 0.982 | locus YOR270C, strain vph1, hits give low values 0.966 | locus YOR290C, strain snf2, hits give low values 0.958 | locus YOR316C, strain cot1, hits give low values 0.982 | locus YPL051W, strain arl3, hits give low values 0.973 | locus YPL055C, strain LGE1, hits give low values 0.992 | locus YPL078C, strain atp4, hits give low values 0.934 | locus YPL106C, strain sse1, hits give low values 0.911 | locus YPL240C, strain hsp82, hits give low values 0.993 | locus YPL256C, strain CLN2, hits give low values 1.02 | locus YPR119W, strain clb2, hits give low values 0.983 | locus YPR141C, strain kar3, hits give low values 0.981 | locus YPR163C, strain tif3, hits give low values 0.98 | locus YPR167C, strain met16, hits give low values 0.985 | strain wtn01, hits give low values 0.955
